Reference: PubChem BioAssay (NCATS)
Several values for one entry are separate records, joined by “and”; a condition that tells them apart may be missing. Equal values may be shown once. Results filed as inconclusive are left out. A structure can be active in one record and inactive in another. Unmarked numbers belong to inactive results. The call rests on the fitted dose curve; in most records, active means well fitted inhibition curve with a large enough effect; inconclusive means small, poorly fitted or top-dose-only effect; inactive means flat fitted curve, though single readings scatter.

Experiment: Drug repurposing screens with cells derived from glioblastoma tumor samples (AID 1345199); further: nearly all actives have a fitted effect of over 40% in size
Settings: GBM patient neurospheres viability, ATP luminescence, 48 h; at 21.2 µM (top of the series); tumour line B
Outline: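 Four patient lines of CD133+ GBM neurospheres were screened at several concentrations; hits were retested in those lines plus three slower-growing GBM lines, using 48-hour treatment and ATP-based viability.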
On the % scale 0 is the no-effect control and ±100 the full control effect.

SMILES	activity, negative = cell killing [%]
CC(=O)O[C@]1(C(C)=O)CC[C@H]2[C@@H]3C=C(C)C4=CC(=O)CC[C@]4(C)[C@H]3CC[C@@]21C	-20.3
CNCCc1ccccn1	-4.42
CC[C@]12CCCN3CCc4c(n(c5ccccc45)C(=O)C1)[C@@H]32	-16.8
COc1cc(NS(=O)(=O)c2ccc(N)cc2)ncn1	4.65
CCN(CC)CCOC(=O)C(Cc1cccc2ccccc12)CC1CCCO1 (stereo not drawn)	-13.3
Nc1ccc(C(=O)NCC(=O)O)cc1	-7.61
CCCCc1cc2ccccc2c(OCCN(C)C)n1	-17.4
O=C1C(CCS(=O)c2ccccc2)C(=O)N(c2ccccc2)N1c1ccccc1 (stereo not drawn)	2.69

Same assay, conditions: GBM patient neurospheres viability, ATP luminescence, 48 h; at 21.2 µM (top of the series); tumour line D

SMILES	activity, negative = cell killing [%]
CC(=O)O[C@]1(C(C)=O)CC[C@H]2[C@@H]3C=C(C)C4=CC(=O)CC[C@]4(C)[C@H]3CC[C@@]21C	13.6
CNCCc1ccccn1	-9.97
CC[C@]12CCCN3CCc4c(n(c5ccccc45)C(=O)C1)[C@@H]32	-29.4
COc1cc(NS(=O)(=O)c2ccc(N)cc2)ncn1	-16.4
CCN(CC)CCOC(=O)C(Cc1cccc2ccccc12)CC1CCCO1 (stereo not drawn)	-13.7
Nc1ccc(C(=O)NCC(=O)O)cc1	-13.9
O=C1C(CCS(=O)c2ccccc2)C(=O)N(c2ccccc2)N1c1ccccc1 (stereo not drawn)	2.83

Same assay, conditions: GBM patient neurospheres viability, ATP luminescence, 48 h; at 45.9 µM (top of the series); tumour line B

SMILES	activity, negative = cell killing
C[C@H]1[C@H]2CC[C@H]3[C@@H]4CC=C5C[C@@H](N(C)C)CC[C@]5(C)[C@H]4CC[C@]23CN1C	0.435%
O=C(Nc1cccc(C2=NCCN2)c1)Nc1cccc(C2=NCCN2)c1	7.96%
CC(C)NCC(O)c1ccc2ccccc2c1 (stereo not drawn)	-12.4%
COc1ccc(C(Cl)=C(c2ccc(OC)cc2)c2ccc(OC)cc2)cc1	-6.95%
NC(N)=NCc1cccc(I)c1	-24.3% and -14.8%
CCCCN=C(N)N=C(N)N	-13.5%
Nc1ccc(S(=O)(=O)NCc2ccccc2)cc1	0.545%
CC[N+](C)(CC)CCOC(=O)C(O)(c1ccccc1)C1CCCCC1 (stereo not drawn)	4.51%
CC(C)(C)NC[C@H](O)COc1nsnc1N1CCOCC1	-9.83%
CC(=O)NC(=O)c1ccccc1O	-6.43%
O=[N+]([O-])c1cccc(S(=O)(=O)NCCNS(=O)(=O)c2cccc([N+](=O)[O-])c2)c1	-14.3%
CN(C)CCOC(c1ccc(Cl)cc1)c1ccccn1 (stereo not drawn)	-15.3%
CCCCCN=C(N)N/N=C/c1c[nH]c2ccc(OC)cc12	-10.3%
CN=C(N)NCCC[C@H](N)C(=O)O	-4.01% and -7.28% and -14.2%
Cc1ccc(S(=O)(=O)NC(=O)NC2CCCC2)cc1	-10.4%
O=C(Oc1cccc2cccnc12)c1ccccc1	-24.1%
CC(=O)NCCCCCC(=O)O	-15.6%

Same assay, conditions: GBM patient neurospheres viability, ATP luminescence, 48 h; at 45.9 µM (top of the series); tumour line D

SMILES	activity, negative = cell killing
CCOC(=O)[C@H](CCc1ccccc1)N[C@@H](C)C(=O)N1[C@H](C(=O)O)C[C@H]2CCCC[C@@H]21	2.82%
O=C(Nc1cccc(C2=NCCN2)c1)Nc1cccc(C2=NCCN2)c1	-22.5%
CC(C)NCC(O)c1ccc2ccccc2c1 (stereo not drawn)	-5.15%
CCCCN=C(N)N=C(N)N	-11%
Nc1ccc(S(=O)(=O)NCc2ccccc2)cc1	-1.8%
CC[N+](C)(CC)CCOC(=O)C(O)(c1ccccc1)C1CCCCC1 (stereo not drawn)	-27.2%
CC(C)(C)NC[C@H](O)COc1nsnc1N1CCOCC1	-20.5%
CC(=O)NC(=O)c1ccccc1O	-8.37%
O=[N+]([O-])c1cccc(S(=O)(=O)NCCNS(=O)(=O)c2cccc([N+](=O)[O-])c2)c1	-9.35%
CN(C)CCOC(c1ccc(Cl)cc1)c1ccccn1 (stereo not drawn)	-15.7%
CCCCCN=C(N)N/N=C/c1c[nH]c2ccc(OC)cc12	8.03%
CN=C(N)NCCC[C@H](N)C(=O)O	-19.7% and 0.377% and -12.4%
Cc1ccc(S(=O)(=O)NC(=O)NC2CCCC2)cc1	-9.83%
O=C(Oc1cccc2cccnc12)c1ccccc1	-26.2%
CC(=O)NCCCCCC(=O)O	-10%

Same assay, conditions: GBM patient neurospheres viability, ATP luminescence, 48 h; at 46 µM (top of the series); tumour line A

SMILES	activity, negative = cell killing [%]
CCOC(=O)[C@H](CCc1ccccc1)N[C@@H](C)C(=O)N1[C@H](C(=O)O)C[C@H]2CCCC[C@@H]21	-15.6
O=C(Nc1cccc(C2=NCCN2)c1)Nc1cccc(C2=NCCN2)c1	2.01
CCc1oc2ccccc2c1C(=O)c1cc(Br)c(O)c(Br)c1	-39.6
CC(=O)NC(=O)c1ccccc1O	-24.9
CN=C(N)NCCC[C@H](N)C(=O)O	-28.1
CC(=O)NCCCCCC(=O)O	-23.3
